Screening results: PubChem BioAssay, National Center for Advancing Translational Sciences (NCATS)
This is a sample that favours compounds with a hit; in the whole collection about 10% have one here.
HP1b chromo inh = HTS for Inhibitors of HP1-beta Chromodomain Interactions with Methylated Histone Tails; AlphaScreen HP1-beta / biotin-H3K9me3 peptide binding; Potency, µM (series often up to 114 µM), without a hit: at the top dose activity change, negative = inhibition, hits mostly inhibitors; Chromobox protein homolog 1 (Homo sapiens), P83916; 390,000 compounds, 0.56% hits; also: potency is read from the fitted curve at half-maximal effect; nearly all actives have a fitted effect of over 70% in size
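AlphaScreen: HP1-beta (50 nM) preformed 30 min with biotin-H3(1-18)K9me3 peptide (50 nM) in PBS pH 7.4, 0.01% Tween-20. Compound added for 30 min at RT, then streptavidin donor/nickel chelate acceptor beads (10 ug/mL) for 30 min.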
G9a inh = qHTS Assay for Inhibitors of Histone Lysine Methyltransferase G9a; Histone-lysine N-methyltransferase EHMT2 (Homo sapiens), Q96KQ7; G9a H3K9 monomethylation, AlphaScreen, 2 h; Potency, µM (top dose mostly 102 µM), for the others: at the top dose activity, negative = inhibition, most hits filed as inhibitors; 350,000 compounds, 8.8% hits; also: potency is read from the fitted curve at half-maximal effect; % is scaled to controls: 0 for no effect and ±100 for the full control effect; nearly all actives have a fitted effect of over 75% in size
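Step 1: enzyme (final 20 nM) with compound, 15 min RT. Step 2: substrate peptide 500 nM and SAM 20 uM, 2 h RT. Step 3: anti-H3K9me1 antibody and AlphaScreen beads, 10 min, then plate read.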
BAZ2B block = qHTS Assay for Inhibitors of BAZ2B. Bromodomain adjacent to zinc finger domain protein 2B (Homo sapiens), Q9UIF8. AlphaScreen BAZ2B-H3K14Ac peptide displacement. Potency, µM (doses to about 114 µM), without a hit: at the top dose activity change, negative = inhibition, hits mostly inhibitors. 360,000 compounds, 4.4% hits; also: potency is read from the fitted curve at half-maximal effect; % is scaled to controls: 0 for no effect and ±100 for the full control effect; nearly all actives have a fitted effect of over 60% in size
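Multi-concentration screen (max 110 uM) measuring displacement of acetylated histone H3 peptide from BAZ2B by AlphaScreen, using 50 nM protein, 50 nM peptide and 10 ug/mL streptavidin donor plus Ni-chelate acceptor beads.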
CtBP-E1A inh = qHTS Assay for Inhibitors of the CtBP/E1A Interaction; CtBP / adenovirus E1A interaction (AlphaScreen); AlphaScreen GST-E1A/His-CtBP binding, 1536-well; stronger effect = lower value; activity change, % (test concentration not listed); 340,000 compounds, 0.49% hits; AID 651724, 2012; in the data active = activity change below about -65%; inconclusive = mostly about -30% to -63%; also: % is scaled to controls: 0 for no effect and ±100 for the full control effect
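In 5 uL wells, 23 nL compound meets equimolar GST-E1A and His-CtBP (5X stock 125 nM each) for 2 h, 37 °C. Beads (5X, 50 ug/mL) then 1 h, 37 °C, dark.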
JMJD2A Tudor inh = qHTS Assay for Inhibitors of JMJD2A-Tudor Domain; 390,000 compounds, 4.4% hits; Lysine-specific demethylase 4A (Homo sapiens), O75164; AlphaScreen JMJD2A-Tudor / H3K4me3 peptide binding; Potency, µM (top dose mostly 114 µM), for the others: top-dose activity change, negative = inhibition, most hits filed as inhibitors; also: potency is read from the fitted curve at half-maximal effect; % is scaled to controls: 0 for no effect and ±100 for the full control effect; nearly all actives have a fitted effect of over 50% in size
Six1-Eya2 blk = qHTS Assay for Inhibitors of the Six1/Eya2 Interaction; Homeobox protein SIX1 (Homo sapiens) + Protein phosphatase EYA2 (Homo sapiens), …; AlphaScreen GST-Six1/His-Eya2 binding, biochemical; stronger effect = lower value; activity change, % (test concentration not listed); 360,000 compounds, 0.56% hits; in the data active = activity change below about -65%; inconclusive = mostly about -30% to -63%; also: % is scaled to controls: 0 for no effect and ±100 for the full control effect
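AlphaScreen luminescence read after one hour at 37 °C in darkness. Pin-transferred compounds met GST-Six1 and His-Eya2 protein (5X stock 250 nM/500 nM) plus glutathione donor and Ni-chelate acceptor beads (5X, 50 ug/mL).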
Starred values were filed as active, the others as inactive; [ ] = remark or other dose. Unless noted, calls follow the shape of the dose curve; as a rule, active = well fitted inhibition curve with a large enough effect; inconclusive = small, poorly fitted or top-dose-only effect; inactive = no such curve, though single readings can be large or run the other way.

CC(C)CN1CCC(CN2CCNC(=O)C2=O)CC1 was read as HP1b chromo inh 17%, CtBP-E1A inh 4, JMJD2A Tudor inh -26% and Six1-Eya2 blk 9.
For O=C(O)CCn1cnc2onc(-c3ccccc3Cl)c2c1=O the results were HP1b chromo inh inconclusive, G9a inh inconclusive, BAZ2B block 50µM* and JMJD2A Tudor inh 50µM*.
CC(=O)c1ccc(-n2c(CCC(=O)O)ccc2-c2cccs2)cc1 was read as HP1b chromo inh -5%, G9a inh 14µM*, BAZ2B block inconclusive, CtBP-E1A inh 8, JMJD2A Tudor inh inconclusive and Six1-Eya2 blk -5.
Screening O=C(O)C1Nc2c(Cl)cc(Cl)cc2C2C=CCC12 (stereo not drawn) returned HP1b chromo inh 28µM*, BAZ2B block 25µM*, CtBP-E1A inh -8, JMJD2A Tudor inh 22µM* and Six1-Eya2 blk inconclusive.
CC(C)CCN1C(=O)c2ccccc2CC1(C)C(=O)NC1CCCCC1 (stereo not drawn) was read as HP1b chromo inh 60%, G9a inh 1%[59 µM], BAZ2B block -28% and JMJD2A Tudor inh 1%.
`COc1cccc(NC(=O)Cn2nnc(C(=O)NCc3cccs3)c2N)c1` gave HP1b chromo inh 44%, G9a inh 5%, BAZ2B block -24%, CtBP-E1A inh 2, JMJD2A Tudor inh -1% and Six1-Eya2 blk 2.
Screening N#C/C(=C/c1ccc(-c2ccc(C(=O)O)c(Cl)c2)o1)C(=O)NCC1CCCO1 (stereo not drawn) returned HP1b chromo inh -12%, G9a inh inconclusive, BAZ2B block 56µM*, CtBP-E1A inh -11, JMJD2A Tudor inh -6% and Six1-Eya2 blk -11.
For CCCCOc1ccc(CNC(=O)C2COc3ccc(OC)cc3C2)cc1 (stereo not drawn) the results were HP1b chromo inh 41%[57 µM], G9a inh -1%[59 µM], BAZ2B block 18% and JMJD2A Tudor inh -4%.
CCc1ccc(C(=O)c2cn(CC(=O)Nc3ccc(OC)c(OC)c3)c3ccc(C)cc3c2=O)cc1 was read as HP1b chromo inh 15%, G9a inh -12%[59 µM], BAZ2B block inconclusive and JMJD2A Tudor inh -20%.
Screening COc1cc(OC)c(NC(=O)c2c(C)oc3ncn(C)c(=O)c23)cc1Cl returned HP1b chromo inh 21%, G9a inh 1%[59 µM], BAZ2B block -4% and JMJD2A Tudor inh -14%.
Screening COc1ccccc1OCc1n[nH]c(=S)n1Cc1ccccc1 returned HP1b chromo inh 13%, G9a inh 13µM*, BAZ2B block -10%, CtBP-E1A inh 5, JMJD2A Tudor inh 32µM* and Six1-Eya2 blk -2.
For O=C(O)CN1CCCC1=Nc1ccccc1 the results were HP1b chromo inh 38%, G9a inh inconclusive, BAZ2B block 89µM*, CtBP-E1A inh 4, JMJD2A Tudor inh -15% and Six1-Eya2 blk 2.
Screening Cc1cccc(NC(=O)c2sc(-n3nc(C)c(Cc4ccc5c(c4)OCO5)c3C)nc2C)c1C returned HP1b chromo inh 24%, G9a inh 10%[59 µM], BAZ2B block 3% and JMJD2A Tudor inh -18%.
`Cc1cc(C)cc(OCC(=O)N/N=C/c2ccco2)c1` gave HP1b chromo inh 17%, G9a inh -8%, BAZ2B block -16%, CtBP-E1A inh -16, JMJD2A Tudor inh 2% and Six1-Eya2 blk -3.
Screening CCn1c(SCC(=O)c2cccs2)nnc1-c1ccco1 returned HP1b chromo inh 33%, G9a inh 50µM*, BAZ2B block -5%, CtBP-E1A inh 2, JMJD2A Tudor inh -16% and Six1-Eya2 blk 17.
`COc1cn(CC(=O)Nc2cc(C)cc(C)c2)c(CN2CCCCC2)cc1=O` gave HP1b chromo inh -1%, G9a inh -4%[59 µM], BAZ2B block -2% and JMJD2A Tudor inh -14%.
`CCOC(=O)c1cccc(Nc2c3c(nc4ccccc24)CCC3)c1` gave HP1b chromo inh 26%, G9a inh -38%[59 µM] and JMJD2A Tudor inh -25%.
Screening CCCCOc1ccccc1NC(=O)C=C(C)C returned HP1b chromo inh 35%, G9a inh -6%[12.7 µM], BAZ2B block 29%, CtBP-E1A inh 0, JMJD2A Tudor inh 35% and Six1-Eya2 blk 6.
Screening CCCS(=O)(=O)Nc1ccc(Nc2c3ccccc3nc3ccccc23)c(OC)c1 returned HP1b chromo inh inconclusive, CtBP-E1A inh 14, JMJD2A Tudor inh 40µM* and Six1-Eya2 blk inconclusive.
`Cc1cc(C)cc(NC(=O)c2cccc(C(=O)Nc3cc(C)cc(C)c3)n2)c1` gave HP1b chromo inh 22%, G9a inh inconclusive, BAZ2B block inconclusive, CtBP-E1A inh -6, JMJD2A Tudor inh 4.5µM* and Six1-Eya2 blk -9.
Screening COC1=C2C[C@H](C)C[C@H](OC)[C@@H](O)[C@@H](C)C=C(C)[C@H](OC(N)=O)[C@@H](OC)C=CC=C(C)C(=O)NC(=CC1=O)C2=O returned HP1b chromo inh 16% and JMJD2A Tudor inh inconclusive.
For COc1cccc(-c2sc3ccc(OC)cc3c2-c2ccc(OCCN3CCCC3)cc2)c1 the results were HP1b chromo inh inconclusive, CtBP-E1A inh -20, JMJD2A Tudor inh 56µM* and Six1-Eya2 blk -21.
For CCN(CC)c1ccc(NC(=O)Nc2cccc3ccccc23)cc1 the results were HP1b chromo inh -10%, G9a inh 3.2µM*, BAZ2B block inconclusive, CtBP-E1A inh 7, JMJD2A Tudor inh -24% and Six1-Eya2 blk -24.
For COc1cc(C(=O)NNC(=S)NC(=O)/C=C/c2ccccc2)cc(OC)c1OC the results were HP1b chromo inh -2%, G9a inh 32µM*, BAZ2B block -2%, CtBP-E1A inh -23, JMJD2A Tudor inh -12% and Six1-Eya2 blk -21.
CCOc1ccc(C(c2c(O)cc(C)n(CCOC)c2=O)N2CCC(C)CC2)cc1 (stereo not drawn) was read as HP1b chromo inh 27%[57 µM], G9a inh -31%[59 µM], BAZ2B block -9% and JMJD2A Tudor inh -14%.
